HP1b binding inh: blocks HP1-beta chromodomain binding to methylated histone tails; AlphaScreen HP1-beta / biotin-H3K9me3 peptide binding; Potency, µM (doses to about 114 µM), for inactives: at the highest dose activity change, negative = inhibition, actives largely listed as inhibitors; 390,000 tested, 0.56% active; AID 540317; note: potency is the fitted concentration of half-maximal effect; nearly all actives have a fitted effect of over 70% in size
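Compound inhibition of the preformed complex between 50 nM HP1-beta and 50 nM biotinylated H3K9me3 peptide was read by AlphaScreen. Buffer was PBS pH 7.4 with 0.01% Tween-20. Incubations ran 30 min at room temperature, with 10 ug/mL donor/acceptor beads.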
BAZ2B inh: BAZ2B (human) inhibition; Q9UIF8; AlphaScreen BAZ2B-H3K14Ac peptide displacement; Potency, µM (doses to about 114 µM), for the others: at the top dose activity change, negative = inhibition, usual class: inhibitors; 360,000 tested, 4.4% active; AID 504333; note: potency is the fitted concentration of half-maximal effect; % is set by controls: 0 for no effect and ±100 for the full control effect; nearly all actives have a fitted effect of over 60% in size
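AlphaScreen displacement of biotin-H3(5-23)K14Ac peptide (50 nM final) from BAZ2B (50 nM final) in PBS pH 7.4, 0.01% Tween-20; complex preformed 30 min RT, then compounds (top 110 uM) 30 min RT, beads 20 min dark.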
Six1-Eya2 blk: Six1/Eya2 interaction inhibition. 360,000 tested, 0.56% active. activity change, % (test concentration not listed). Q15475+O00167. AlphaScreen GST-Six1/His-Eya2 binding, biochemical; stronger effect = lower value; in the data active = activity change below about -65%; inconclusive = mostly about -30% to -63%; note: % is set by controls: 0 for no effect and ±100 for the full control effect
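GST-Six1 + His-Eya2 (5X stock: 250/500 nM); Tris pH 8.0, 300 mM NaCl, 0.05% BSA, 0.02% Tween 20; GSH donor/Ni acceptor beads; 1 h 37 °C dark; AlphaScreen readout.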
CtBP-E1A blk: blocks the CtBP interaction with E1A. AlphaScreen GST-E1A/His-CtBP binding, 1536-well; stronger effect = lower value. activity change, % (test concentration not listed). 340,000 tested, 0.49% active; in the data active = activity change below about -65%; inconclusive = mostly about -30% to -63%; note: % is set by controls: 0 for no effect and ±100 for the full control effect
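Homogeneous bead-based format: GST-tagged E1A captured on glutathione donor beads, His-tagged CtBP on nickel acceptor beads; compounds precede bead addition by 2 h at 37 °C.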
JMJD2A Tudor: blocks the human JMJD2A Tudor domain; AlphaScreen JMJD2A-Tudor / H3K4me3 peptide binding; Potency, µM (titrated, usually from 114 µM), without a hit: at the top dose activity change, negative = inhibition, hits mostly inhibitors; 390,000 tested, 4.4% active; AID 504339; note: potency is the fitted concentration of half-maximal effect; % is set by controls: 0 for no effect and ±100 for the full control effect; nearly all actives have a fitted effect of over 50% in size
G9a block: G9a (human) methyltransferase inhibition. Q96KQ7. G9a H3K9 monomethylation, AlphaScreen, 2 h. Potency, µM (doses to about 102 µM), without a hit: at the top dose activity, negative = inhibition, hits mostly inhibitors. 350,000 tested, 8.8% active; note: potency is the fitted concentration of half-maximal effect; % is set by controls: 0 for no effect and ±100 for the full control effect; nearly all actives have a fitted effect of over 75% in size
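Enzyme 20 nM + cpd, 15 min RT; add b-H3K9 pep 500 nM / SAM 20 uM; 2 h RT; anti-H3K9me1 Ab 0.5 ug/mL + SA donor / anti-rabbit acceptor beads 20 ug/mL each, 10 min; AlphaScreen read.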
* hit, by the source's call; [ ] = remark or other dose. Most compounds without a hit are left out; they make up all but 10% or so of the library. Unless noted, calls come from the whole dose curve; as a rule, active = well fitted inhibition curve with a large enough effect; inconclusive = small, poorly fitted or top-dose-only effect; inactive = no such curve, though single readings can be large or run the other way.

`O=C(O)c1ccc(N/N=C/C2=Cc3ccccc3OC2)cc1` gave HP1b binding inh -10%, BAZ2B inh -37%, Six1-Eya2 blk -6, CtBP-E1A blk -13, JMJD2A Tudor -29%[11.4 µM] and G9a block 50µM*.
Screening CCN(CC)CCN1C(=O)C(=O)/C(=C(/O)c2c(C)[nH]c(C(=O)OC)c2C)C1c1cccnc1 (stereo not drawn) returned HP1b binding inh 18%, BAZ2B inh 17%, Six1-Eya2 blk 6, CtBP-E1A blk -1, JMJD2A Tudor -14% and G9a block inconclusive.
Cc1cccc(OCCOCCn2c(-c3ccc(Cl)cc3)nc3ccccc3c2=O)c1C was read as HP1b binding inh 108%, BAZ2B inh 57%, JMJD2A Tudor 59% and G9a block 86%[59 µM].
`CCN1CCN(c2cc(C)c3cc(NC(=S)NCCCN4CCc5ccccc5C4)ccc3n2)CC1` gave HP1b binding inh -12%, BAZ2B inh inconclusive, Six1-Eya2 blk -6, CtBP-E1A blk -23, JMJD2A Tudor inconclusive and G9a block 32µM*.
Cc1cccc(C(=O)N2CCNC(=O)C2CC(=O)Nc2ccc(F)cc2)c1 (stereo not drawn) was read as HP1b binding inh 34%, BAZ2B inh -2%, JMJD2A Tudor 4% and G9a block 3%[59 µM].
Screening Cc1ccc(C2CC(=O)Oc3c(C(C)C)ccc(C)c32)cc1 (stereo not drawn) returned G9a block 58%.
`CC1N=C2c3ccccc3N=C(SCC(=O)NCCc3ccc(Cl)cc3)N2C1=O` (stereo not drawn) gave HP1b binding inh 27%, BAZ2B inh -15%, JMJD2A Tudor -1% and G9a block 5%[12.7 µM].
`Nc1nc(COC(=O)C2CC(=O)N(Cc3ccccc3)C2)nc(Nc2ccccc2)n1` (stereo not drawn) gave HP1b binding inh 30%, BAZ2B inh 48%, Six1-Eya2 blk -14, CtBP-E1A blk -19, JMJD2A Tudor -10% and G9a block 4%[12.7 µM].
O=C1CNC(=S)N1CCCn1ccnc1 was read as HP1b binding inh 46%, BAZ2B inh -26%, Six1-Eya2 blk 3, CtBP-E1A blk 2, JMJD2A Tudor -11% and G9a block -27%.
CC1CCN(S(=O)(=O)c2cc(C(=O)NCc3ccc(N(C)C)cc3)n(C)c2)CC1 was read as HP1b binding inh -9%[57 µM], BAZ2B inh 35µM*, JMJD2A Tudor 56µM* and G9a block 10µM*.
For COc1ccc(OCC(=O)NNC(=O)Cn2c(=O)cnc3ccccc32)cc1 the results were HP1b binding inh 44%, BAZ2B inh inconclusive, Six1-Eya2 blk -3, CtBP-E1A blk 2, JMJD2A Tudor -1% and G9a block 71µM*.
`CC(=O)NC(=S)NNC(=O)C(c1ccccc1)c1ccccc1` gave HP1b binding inh 24%, BAZ2B inh 7%, Six1-Eya2 blk 0, JMJD2A Tudor inconclusive and G9a block 11µM*.
`CCOC(=O)c1c(-c2ccc(C)o2)csc1NC(=O)CN1CCCCC1` gave HP1b binding inh 21%, BAZ2B inh inconclusive, Six1-Eya2 blk -4, CtBP-E1A blk 4, JMJD2A Tudor 19% and G9a block 40µM*.
CCCc1cc(-c2n[nH]c(=S)n2CC)cs1 was read as HP1b binding inh -20%, BAZ2B inh -37%, Six1-Eya2 blk -6, CtBP-E1A blk 15, JMJD2A Tudor 3.5µM* and G9a block inconclusive.
Screening Cc1ccc(C)c(CNC(=O)CCn2cccn2)c1 returned HP1b binding inh 104%, BAZ2B inh -10%, JMJD2A Tudor -8% and G9a block 13%[59 µM].

Screening results as filed in PubChem.
